Screening results as filed in PubChem.
Hits are enriched below; roughly 3.3% of the tested compounds scored in any of these assays.
Statin myotox sup = protects C2C12 myotubes from simvastatin toxicity | rescue of ATP level, % at 7.49 µM | ATP luminescence, 48 h; scaled: DMSO 0, geranylgeraniol control 100 | actives 0.78% (n = 330,000) | AID 602340;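 active means mean ATP rescue above about 67%, or every replicate alone reaching that limit, limit read from the data, passing the limit was not always enough; inconclusive means no clear call, values can overlap the other calls; inactive means mean under the limit and some replicate under it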;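 further: myotubes were challenged with 10 µM simvastatin during compound exposure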
MITF act = MITF TRPM1 promoter activation in melanoma cells; SK-MEL-5 TRPM1-promoter luciferase, 24 h; % of positive control, neutral wells = 0; activation, % at 12.5 µM; actives 0.75% (n = 300,000); AID 588334;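 active means mean activation of at least 80% with every replicate also reaching 80%; inconclusive means mean reaches 80% but some replicate falls short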
FXN GAA850 act = frataxin GAA850 promoter activation | activation, % at 6 µM | AID 540364 | actives 0.56% (n = 360,000) | HEK293 lucGAA850 FXN promoter luciferase reporter, 24 h; percent of 10 µM SAHA response;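 active means activation above the average of all compounds screened plus 3 SD, cutoff fixed separately per campaign, cut at about 7.5% in these data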
esBAF inh = inhibitors of esBAF chromatin remodeling in mouse ES cells. Bmi1-luciferase knock-in reporter, 24 h; 100% = twice the neutral-well signal. actives 2% (n = 350,000). reporter increase, % at 12.5 µM. AID 602393; in the data active means activation above about 40%; inconclusive means no clear call, values can overlap the other calls;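 further: a rise in the Bmi1 reporter signal indicates esBAF inhibition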
Wnt bcat act = Wnt/beta-catenin pathway activation; Wnt/beta-catenin reporter cell assay, activator, plate reader; actives 1.2% (n = 300,000); activation, % at 9.35 µM; in the data active means activation above about 30%, passing the limit was not always enough; inconclusive means no clear call, values can overlap the other calls
Hits are given with their value; . = inactive; ? = inconclusive; / = no result given.

SMILES | Statin myotox sup | MITF act | FXN GAA850 act | esBAF inh | Wnt bcat act
COc1ccc(-n2c(SCC(=O)N3CCCCC3)nc(O)cc2=O)cc1 | 119.9 | . | . | . | .
Cc1cc(/C=N/NC(=O)c2ccc(CN3CCOCC3)cc2)c(C)n1-c1ccccc1 | 115.8 | . | . | . | /
CC(C)NC(=O)Nc1ccc2c(c1)C(=O)N([C@@H](C)CO)C[C@H](C)[C@H](CN(C)C)O2 | . | / | / | . | /
CCC(=O)Nc1cccc(NC(=S)NC(=O)c2cccs2)c1 | / | 86 | . | / | /
COC(=O)CCC(=O)c1oc2ccc(OC)cc2c1N | . | 109 | . | . | /
CC(=O)N(C)C[C@H]1Oc2ncc(-c3ccc(C)cc3)cc2C(=O)N([C@@H](C)CO)C[C@@H]1C | . | / | / | . | /
CCOc1ccc(-c2nc(CSc3nnc(N)s3)cs2)cc1OC | . | . | . | 47 | /
Cc1ccc(O)c(CNc2cccc(C)n2)c1 | . | . | . | . | .
CN(C)C(CNC(=O)c1ccc2nccnc2c1)c1ccco1 (stereo not given) | . | . | . | ? | .
Cc1noc(C)c1NC(=O)Nc1ccc2c(c1)C(=O)N([C@@H](C)CO)C[C@H](C)[C@@H](CN(C)C(=O)NC(C)C)O2 | . | / | / | . | /
Cc1ccccc1C(=O)Nc1ccc(O)c2c(=O)cc(-c3ccccc3Cl)oc12 | . | . | . | . | .
CCS(=O)(=O)N[C@H]1C=C[C@@H](CC(=O)NCc2ccc(Cl)cc2)O[C@H]1CO | . | / | / | . | /
Cc1ccc(S(=O)(=O)N2C(=O)C(C)SC2=Nc2ccccc2)cc1 (stereo not given) | / | . | . | / | .
CCCc1ccc(OCc2ccc(C(=O)OC)o2)c(OC)c1 | . | . | . | 43 | .
CC(=O)Nc1ccc(NC(=O)CSc2cn(CC(=O)N3CCOCC3)c3ccccc23)cc1 | . | . | . | . | .
Cc1ccc(NC(=O)c2ccc(OCC3CCCO3)cc2)c(C)c1 (stereo not given) | / | . | . | / | /
Cc1ccccc1Cn1nnc(C(=O)Nc2ccc3c(c2)OCCO3)c1N | . | 91 | . | 68 | 46
Cc1ccccc1Nc1nc(N)nc(CSc2nnnn2C)n1 | . | . | . | 56 | .
COC(=O)C1CCCCN1C(=O)c1ccc2oc(C(C)C)nc2c1 (stereo not given) | . | . | . | . | .
C[C@@H]1CN([C@H](C)CO)C(=O)c2cccc(NC(=O)C3CCOCC3)c2O[C@@H]1CN(C)Cc1ccc(Oc2ccccc2)cc1 | . | / | / | . | /
Cc1ccccc1S(=O)(=O)N1CC[C@@H]2[C@@H](CO)Nc3ccc(-c4ccc(C#N)cc4)cc3[C@@H]21 | . | / | / | . | /
COc1ccc(NC(=O)Nc2ccc(Br)cn2)cc1OC | . | . | . | . | .
C[C@@H]1CN([C@@H](C)CO)C(=O)c2cc(NC(=O)CCC(F)(F)F)ccc2O[C@@H](C)CCCCO[C@@H]1CN(C)C(=O)Nc1ccc2c(c1)OCO2 | / | / | / | . | /
CCCn1c(C)cc(C(=O)CN2C(=O)NC3(CCCCCC3)C2=O)c1C | . | / | . | 54 | .
COc1cccc(NC(=O)c2ccc(OC(F)(F)F)cc2)c1 | . | 107.2 | . | 71.7 | 37.1
SMILES | Statin myotox sup | MITF act | FXN GAA850 act | esBAF inh | Wnt bcat act
O=C(NC1Cc2ccccc2C1)[C@H]1[C@H](CO)[C@H]2Cn3c(ccc(-c4ccccc4)c3=O)[C@@H]1N2 | . | / | / | . | /
O=C(O)CCc1ccc(-c2ccc(Br)cc2)n1-c1cccc(O)c1 | . | . | . | 73 | .
CC1(C)Cc2nc3sc4c(OCc5ccccc5)ncnc4c3cc2CO1 | 74 | . | . | . | .
CCc1nnc(NC(=O)Cn2c(=O)oc3ccccc32)s1 | 140 | . | . | . | .
CNC[C@@H]1Oc2cc(C#CC3CCCC3)ccc2S(=O)(=O)N([C@@H](C)CO)C[C@H]1C | . | / | / | . | /
COc1ccc(NC(=O)N[C@@H]2C=C[C@H](CC(=O)NC3CCC3)O[C@H]2CO)cc1 | . | / | / | . | /
CCn1nc(C(=O)N2CCN(Cc3nc4ccccc4s3)CC2)c2ccccc2c1=O | . | . | . | 53 | .
CSC1=C(C#N)C(c2ccccc2Cl)C2=C(N1)c1ccccc1C2=O (stereo not given) | . | / | . | . | /
FC(F)(F)c1ccccc1Cc1c(-c2ccc(Cl)cc2)nc2ccc(Cl)cn12 | . | / | / | 64 | .
Cc1nn(CCOc2ccccc2)c(=O)n1-c1c(F)cccc1F | . | / | . | ? | 60
O=C(Nc1ccc2c(c1)[C@H]1C[C@@H](CC(=O)N3CCOCC3)O[C@@H](CO)[C@H]1O2)c1cccnc1 | . | / | / | . | /
CCCN1CCN(C(=O)c2ccc(Sc3ccc(C)cc3)c(NC(C)=O)c2)CC1 | 80 | . | . | . | .
CCCCOc1ccc(CSC(CC(=O)O)C(=O)O)cc1 (stereo not given) | / | . | . | . | .
C[C@H](CO)N1C[C@H](C)[C@@H](CN(C)C(=O)CN2CCOCC2)Oc2ncc(/C=C/c3ccccc3)cc2C1=O | . | / | / | . | /
Cc1[nH]c2ccccc2c1C(=O)C(=O)Nc1ccc2c(c1)OCO2 | . | . | . | 52 | .
O=C(Nc1ccc(Cl)cc1)Nc1ccc2c(c1)OCO2 | . | . | . | 60 | 38
O=C1c2ccccc2C(=O)N1CC1=CCS(=O)(=O)C1 | 112 | . | . | . | /
O=C(CCN1C(=O)C2CCCCC2C1=O)Nc1nc2c(F)cc(F)cc2s1 (stereo not given) | . | 90 | . | ? | 41
O=C1C(=C(c2ccccc2)c2ccccc2)Nc2ccccc21 | 99.6 | . | . | . | .
C[C@@H]1CN([C@H](C)CO)S(=O)(=O)c2ccc(C#Cc3cccnc3)cc2O[C@@H]1CN(C)C | . | / | / | . | /
O=C(COC(=O)c1ccccc1NC(=O)c1ccco1)NCCC1=CCCCC1 | . | . | . | 63 | /
Cc1cc(C)c(C#N)c(N2CCCC(C(N)=O)C2)n1 (stereo not given) | 170 | . | . | . | /
C[C@@H]1CN([C@H](C)CO)S(=O)(=O)c2ccc(-c3ccc(C(=O)N(C)C)cc3)cc2O[C@H]1CN(C)C(=O)Nc1ccccc1F | . | / | / | . | /
Cc1noc(C(=O)Nc2ccc3c(c2)OCO3)c1Cl | . | . | . | 51.0 | .
CC(=O)N1[C@@H]2c3ccc(C4=CCCCC4)c(=O)n3C[C@H]1[C@H](CO)[C@H]2C(=O)NC1CCC1 | . | / | / | . | /
SMILES | Statin myotox sup | MITF act | FXN GAA850 act | esBAF inh | Wnt bcat act
Nc1ccc2ccc(N)cc2c1 | / | / | / | / | .
Cc1ccc(OCCCn2c(CO)nc3ccccc32)cc1 | 134 | . | . | . | .
O=C(Nc1nc(-c2ccc(Cl)cc2)cs1)C1=COCCO1 | . | 99 | . | / | .
O=C(Nc1sc2c(c1C(=O)O)CCCC2)c1cccc(Cl)c1 | . | . | . | 73 | .
COc1cccc(CNC(=O)C2CCCN(S(=O)(=O)c3c(C)n[nH]c3C)C2)c1 (stereo not given) | 75 | / | . | . | .
O=C(Nc1ccc(CN2CCOCC2)cc1)c1ccc(F)cc1 | . | . | . | . | .
C[C@H]1CN([C@@H](C)CO)S(=O)(=O)c2ccc(-c3ccc(C(=O)N(C)C)cc3)cc2O[C@@H]1CN(C)C(=O)C1CC1 | . | / | / | / | /
Clc1ccccc1N=C1NN=C(c2cccs2)CS1 | . | . | . | 66 | .
